Data on 40 sequences can be found in the supplement of paper PMC6555819.

One assay deals with PPARa:RXRa (NR concentration 270 nM, RXRa partner concentration 90 nM). The assay is described as follows: PBM binding z-score (relative to random genomic background probes); higher = stronger binding; sequences stand for … in GC…GCGATTGACAGCGTAGAATGAAGG
In outline:
(§1)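 Random background probes are the reference for binding z-scores. These scores derive from regression-normalized fluorescence on custom Agilent 4×180K protein-binding microarrays incubated 1 h with ligand-free nuclear receptor dimers. Binding was detected with antibodies against each partner (one per run).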
With CTACCAAAGTGAACAAGGTCGTTGATTACTATTC, the PBM binding z-score was found to be 1.34.
In the case of GCTAGTTGCTCAGTAAAAGGTCACACACCGGTCG, the PBM binding z-score is 4.42.
TCTCGGGGGACACGAAAGGTCAGAGCTCGACATC: the PBM binding z-score came to 5.03.
Sequence AGTCAAAGTTCATCTAGGTAACGTAAGATATGCT showed a PBM binding z-score of 4.84.
Still for that read-out and setting: the value for ATATGTAGGTCACATCCGGGTCATTCAGGCTATG was 5.8; that for AGAATGAGGTTAAGAGCAGGGAAACAGAATACAT was 3.4.
Still for that read-out and setting: the value for GCTTACGGGTCAAAGGTTATAGCCTGAATAGAAT was 6.88; that for CAAGCTAGGTCACGAAAGGTCAAAGTCGAATGAC was 6.5; that for TAGCCTATGTCATGGGCCAGTATACCACGCGAAC was -0.267.
On the same count and under the same terms, the value for CGTCCAAGGTCAGCAGGTCAGTGACAGCGACGTG was 4.63; that for TCATATAGGTAAAGGTGAAAGTGGAACGATATGA was 3.54.
With ATCTCAAGGTAACCAAGTTCAGTGAATGCCGAAC, the PBM binding z-score is 0.956.
On the same count and under the same terms, then CCTTACGGGTCAAGGTGATAGCACGGGTGGTACG, with 4.8; and ACAGACAGGTGAGTGAAGGTATCTCAGCTGGACG, with 0.116; and CAAACTAGGTCAAAGGTCCAAGTCGAGCCAACCA, with 6.27.
Still for that read-out and setting: the value for ATATGTAGGTTAAGGGTCAGTCAGGTTGGTTCGC was 6.05; that for TCTGCTAGGTCAGTTGTTCAGCTAACGAGCTGCC was 1; that for AGTCAAAGTTCAGGAGGAGGTAACGTAAAGCACG was 3.67.
Still for that read-out and setting: then CCTTGCAGGCCAATCTGGGTCACTCAAGGCTTGA, with 3.31; and AGAACGAAGGCAATGAGTTGATAGCACGGGTGGC, with -0.613; and AGTCAAAGTTCACTAGGTAACGTGAGATTCAGCT, with 4.57.
In the case of GTACCAAGGTGAATTGGTCGTTGATGAGTAGGCG, the PBM binding z-score was determined as 0.557.
TCTGCTAGGTCAGTTCGTCAGCTAACGAGCTGCC yielded a PBM binding z-score of 0.896.
Same read-out and setting: then CCTACTGGGGCAAAAAGGTCATTGATGCCGATAA, with 4.96; and TTACCAAGGTGAAAGGTAGTTGATGCACGCCTTG, with 2.7; and TCAGACAGGTGAAGGTAACTTAGGTACGCAGTCG, with 1.46.
Same read-out and setting: the value for GCTGCTAGGTCAGGTGGGTCAGCTAACGGGTACG was 2.34; that for TAGCCTAGCTCATTGGGCCAGTATAGTACGCATC was -0.564.
Same read-out and setting: then AACACAGGGTCATCGTAGGCCAGAGTACGCACAG, with 5.84.
GTACCAAGGTGGATAGGTCGTTGATGAGTAGGCG: the PBM binding z-score turned out to be 0.372.
Same read-out and setting: the value for ACTATTAGTTGAGACGAGGGTAACCGATAGGTTG was -0.0411; that for CGTCAAAGTTCTACTAAGGTAACGTAAAGCACGC was 0.277; that for CGTCCAAGGTCAGAGGTCAGTGAAGAGATGACGG was 6.09.
In the case of GCTATTAATTGAAAGGGCAACCGAATGATTCTCG, the PBM binding z-score worked out at 1.08.
Regarding GCATATAGGTAATACAAGGTGAACGTCCGATTGT, the PBM binding z-score worked out at 1.55.
On the same count and under the same terms, then CGTGCAAGGTCATAGGAGGTCAGTGAAGACAGAT, with 5.98; and CAAACTAGGTCACCGGAAGGTCAAAGTCCGCATG, with 6.16.
TAGGCTAGGTCATGGGCCAGTATACCACGCGAAC came in with a PBM binding z-score of 4.03.
On the same count and under the same terms, the value for CGTCCAAGGTCAGAGAGGTCAGGGAATGCCGAGT was 5; that for AGAATGACGTTATTAAGATCAGGGAATTGCGGTC was -0.251.

In the next assay the test system is PPARg:RXRa (NR concentration 180 nM, RXRa partner concentration 90 nM). The description is as above. In outline: as §1
CTACCAAAGTGAACAAGGTCGTTGATTACTATTC gave a PBM binding z-score of 0.212.
GCTAGTTGCTCAGTAAAAGGTCACACACCGGTCG had a PBM binding z-score of 2.23.
The sequence TCTCGGGGGACACGAAAGGTCAGAGCTCGACATC displayed a PBM binding z-score of 3.63.
For the sequence AGTCAAAGTTCATCTAGGTAACGTAAGATATGCT, the PBM binding z-score was 6.6.
Regarding ATATGTAGGTCACATCCGGGTCATTCAGGCTATG, the PBM binding z-score is 9.18.
In turn, AGAATGAGGTTAAGAGCAGGGAAACAGAATACAT registered a PBM binding z-score of 1.98.
For GCTTACGGGTCAAAGGTTATAGCCTGAATAGAAT, the PBM binding z-score was determined as 11.5.
CAAGCTAGGTCACGAAAGGTCAAAGTCGAATGAC displayed a PBM binding z-score of 7.39.
Take TAGCCTATGTCATGGGCCAGTATACCACGCGAAC: the PBM binding z-score was found to be 0.56.
The same measure, in the same setting: the value for CGTCCAAGGTCAGCAGGTCAGTGACAGCGACGTG was 3.93; that for TCATATAGGTAAAGGTGAAAGTGGAACGATATGA was 4.42; that for ATCTCAAGGTAACCAAGTTCAGTGAATGCCGAAC was 0.372.
Same read-out and setting: the value for CCTTACGGGTCAAGGTGATAGCACGGGTGGTACG was 4.43; that for ACAGACAGGTGAGTGAAGGTATCTCAGCTGGACG was 0.581; that for CAAACTAGGTCAAAGGTCCAAGTCGAGCCAACCA was 12.8.
Still for that read-out and setting: then ATATGTAGGTTAAGGGTCAGTCAGGTTGGTTCGC, with 11; and TCTGCTAGGTCAGTTGTTCAGCTAACGAGCTGCC, with -0.335.
Turning to AGTCAAAGTTCAGGAGGAGGTAACGTAAAGCACG, the PBM binding z-score amounted to 5.03.
CCTTGCAGGCCAATCTGGGTCACTCAAGGCTTGA showed a PBM binding z-score of 2.29.
AGAACGAAGGCAATGAGTTGATAGCACGGGTGGC gave a PBM binding z-score of 0.809.
Still for that read-out and setting: the value for AGTCAAAGTTCACTAGGTAACGTGAGATTCAGCT was 7.14; that for GTACCAAGGTGAATTGGTCGTTGATGAGTAGGCG was 0.383.
The same measure, in the same setting: the value for TCTGCTAGGTCAGTTCGTCAGCTAACGAGCTGCC was 0.0243; that for CCTACTGGGGCAAAAAGGTCATTGATGCCGATAA was 4.68.
Same read-out and setting: the value for TTACCAAGGTGAAAGGTAGTTGATGCACGCCTTG was 3.76; that for TCAGACAGGTGAAGGTAACTTAGGTACGCAGTCG was 0.846; that for GCTGCTAGGTCAGGTGGGTCAGCTAACGGGTACG was 1.65.
TAGCCTAGCTCATTGGGCCAGTATAGTACGCATC showed a PBM binding z-score of 0.238.
Still for that read-out and setting: the value for AACACAGGGTCATCGTAGGCCAGAGTACGCACAG was 5.85; that for GTACCAAGGTGGATAGGTCGTTGATGAGTAGGCG was 0.422; that for ACTATTAGTTGAGACGAGGGTAACCGATAGGTTG was 0.515.
Still for that read-out and setting: the value for CGTCAAAGTTCTACTAAGGTAACGTAAAGCACGC was 0.459; that for CGTCCAAGGTCAGAGGTCAGTGAAGAGATGACGG was 8.26.
In the case of GCTATTAATTGAAAGGGCAACCGAATGATTCTCG, the PBM binding z-score worked out at 0.608.
With GCATATAGGTAATACAAGGTGAACGTCCGATTGT, the PBM binding z-score came to 1.47.
Same read-out and setting: the value for CGTGCAAGGTCATAGGAGGTCAGTGAAGACAGAT was 6.01; that for CAAACTAGGTCACCGGAAGGTCAAAGTCCGCATG was 9.5.
In turn, TAGGCTAGGTCATGGGCCAGTATACCACGCGAAC registered a PBM binding z-score of 4.36.
CGTCCAAGGTCAGAGAGGTCAGGGAATGCCGAGT: the PBM binding z-score came to 4.38.
Same read-out and setting: then AGAATGACGTTATTAAGATCAGGGAATTGCGGTC, with 0.405.
